From PMC5540273 (PLoS ONE, 2017)
Values joined by “and” are separate entries in the source; they are usually repeats but may differ in a detail not shown here. Equal values may be shown once. Read-outs that look alike come from different tables or passages of the source.

Tests used:
[1] = test system: RIPK1; conditions: concentration: 1 μM, replicates: in singlicate, n = 1
[2] = test system: RIPK2; conditions: concentration: 1 μM, replicates: in singlicate, n = 1
[3] = test system: RIPK4; conditions: concentration: 1 μM, replicates: in singlicate, n = 1
[4] = test system: RIPK5; conditions: concentration: 1 μM, replicates: in singlicate, n = 1
[5] = test system: ROCK1; conditions: concentration: 1 μM, replicates: in singlicate, n = 1
[6] = test system: ROCK2; conditions: concentration: 1 μM, replicates: in singlicate, n = 1
[7] = test system: ROS1; conditions: concentration: 1 μM, replicates: in singlicate, n = 1
[8] = test system: RPS6KA4(Kin.Dom.1-N-terminal); conditions: concentration: 1 μM, replicates: in singlicate, n = 1
[9] = test system: RPS6KA4(Kin.Dom.2-C-terminal); conditions: concentration: 1 μM, replicates: in singlicate, n = 1
[10] = test system: RPS6KA5(Kin.Dom.1-N-terminal); conditions: concentration: 1 μM, replicates: in singlicate; n = 1
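Further: KINOMEscan kinase panel screen.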

Compound	%Inh [1]	%Inh [2]	%Inh [3]	%Inh [4]	%Inh [5]	%Inh [6]	%Inh [7]	%Inh [8]	%Inh [9]	%Inh [10]	%Inh ([1]; 1 µM)	%Inh ([2]; 1 µM)	%Inh ([3]; 1 µM)	%Inh ([4]; 1 µM)	%Inh ([5]; 1 µM)	%Inh ([6]; 1 µM)	%Inh ([7]; 1 µM)	%Inh ([8]; 1 µM)	%Inh ([9]; 1 µM)
Fc1cccc(COc2ccc(Nc3ncnc4sc(-c5ccc[nH]5)cc34)cc2Cl)c1 [GW707818]	34%	31%	0%	16%	27%	21%	8%	10%	0%	99.9%	–	–	–	–	–	–	–	–	–
COc1ccc(-c2nc3n(c2-c2ccncc2)CCC3)cc1 [SKF-104493]	–	–	–	–	–	–	–	–	–	0%	0% and 20%	40% and 46%	9% and 12%	19% and 0%	21% and 5%	29% and 0%	10% and 28%	7% and 0%	2% and 0%
Cl.Fc1ccccc1COc1ccc(Nc2ncnc3ccc(-c4nnc(C(F)(F)F)o4)cc23)cc1Cl [GW424170]	9%	28%	0%	0%	10%	4%	11%	10%	0%	6%	–	–	–	–	–	–	–	–	–
CCc1nc(-c2cccc(C)c2)c(-c2ccnc(NC(=O)c3ccccc3)c2)s1	0%	52%	42%	0%	35%	0%	0%	0%	8%	3%	–	–	–	–	–	–	–	–	–
CNc1nccc(-c2c(-c3ccc(F)cc3)ncn2CCCN2CCOCC2)n1 [SB-222516]	9%	0%	33%	0%	4%	0%	3%	27%	1%	8%	–	–	–	–	–	–	–	–	–
O=c1cc(N2CCOCC2)nc2n(Cc3cccc(Cl)c3)ccn12 [GSK2296823]	0%	0%	19%	0%	0%	0%	0%	6%	0%	10%	–	–	–	–	–	–	–	–	–
Clc1ccc(-c2cc(-c3c[nH]nc3-c3ccccn3)ccn2)cc1 [GW681251]	0%	37%	0%	0%	0%	12%	0%	2%	0%	6%	–	–	–	–	–	–	–	–	–
C[C@@H]1CCN(C(=O)CO)C[C@@H]1N(C)c1ncnc2[nH]ccc12	0%	0%	0%	12%	16%	23%	0%	88%	0%	0%	–	–	–	–	–	–	–	–	–
Cc1cccc(-c2nc(Nc3ccc4[nH]nnc4c3)c3ccccc3n2)n1 [GW867587]	0%	0%	0%	0%	49%	0%	0%	0%	0%	0%	–	–	–	–	–	–	–	–	–
C[C@H]1CC[C@@H](C(=O)Nc2ccccc2)CN1c1cc(-c2ccc3c(N)n[nH]c3c2)nc(N)n1 [GSK2283293]	0%	0%	6%	0%	9%	18%	0%	6%	0%	12%	–	–	–	–	–	–	–	–	–
NC(=O)c1sc(-n2cnc3ccccc32)cc1OCc1ccccc1F [GSK1024306]	0%	13%	0%	0%	85%	86%	4%	17%	0%	17%	–	–	–	–	–	–	–	–	–
CC(C)(C)c1ccc(-n2cnc3c(N)ncnc32)cc1 [SKF-97263]	1%	0%	16%	14%	0%	0%	15%	0%	2%	19%	–	–	–	–	–	–	–	–	–
O=C(c1ccc(-c2cc(-c3c[nH]nc3-c3ccccn3)ccn2)cc1)N1CCCC1 [GW792479]	1%	9%	5%	0%	0%	0%	0%	13%	0%	0%	–	–	–	–	–	–	–	–	–
FC(F)(F)c1cc(Nc2nccc(-c3c(-c4ccc(Cl)cc4)nn4ncccc34)n2)ccc1Cl [GW829351]	0%	6%	0%	0%	50%	0%	0%	0%	0%	0%	–	–	–	–	–	–	–	–	–
Nc1nc(-c2ccccn2)c(-c2ccnc3ccccc23)s1 [GW548057]	16%	15%	2%	14%	27%	33%	1%	12%	0%	21%	–	–	–	–	–	–	–	–	–
Cl.Cl.c1ccc(-c2cc3ccncc3cc2OC2CCNCC2)cc1 [GSK1122999]	31%	17%	9%	1%	94.6%	91.6%	33%	11%	39%	27%	–	–	–	–	–	–	–	–	–

Compound	%Inh [1]	%Inh [2]	%Inh [3]	%Inh [4]	%Inh [5]	%Inh [6]	%Inh [7]	%Inh [8]	%Inh [9]	%Inh [10]	%Inh ([1]; 1 µM)	%Inh ([2]; 1 µM)	%Inh ([3]; 1 µM)	%Inh ([4]; 1 µM)	%Inh ([5]; 1 µM)	%Inh ([6]; 1 µM)	%Inh ([7]; 1 µM)	%Inh ([8]; 1 µM)	%Inh ([9]; 1 µM)
Cc1ccc(C)c(NC(=O)NCCNc2ccnc(Nc3ccc(F)cc3)n2)c1 [GSK1379878]	4%	0%	0%	9%	7%	0%	16%	0%	0%	0%	–	–	–	–	–	–	–	–	–
Cc1cc(N2CCC(NS(=O)(=O)c3ccc(F)cc3)CC2)nc(Nc2cccc(C#N)c2)n1.O=C(O)C(F)(F)F [GSK1653537]	57%	0%	4%	0%	0%	0%	7%	0%	0%	28%	–	–	–	–	–	–	–	–	–
Cn1ccc2ncnc(Oc3ccc(NC(=O)Nc4cccnc4)c(Cl)c3)c21	0%	3%	0%	19%	1%	0%	0%	0%	0%	17%	–	–	–	–	–	–	–	–	–
CC(=O)Nc1n[nH]c2ncc(-c3ccccc3)cc12 [SB-548492]	8%	0%	24%	33%	3%	1%	22%	9%	17%	3%	–	–	–	–	–	–	–	–	–
Nc1n[nH]c2nnc(-c3ccccc3)cc12 [SB-517389]	0%	17%	17%	0%	0%	0%	0%	4%	38%	5%	–	–	–	–	–	–	–	–	–
Cc1ccc(NC(=O)c2cccc(C#N)c2)cc1-c1ccc(C(=O)Nc2ccncc2)cc1 [GSK1398463]	2%	3%	38%	8%	22%	0%	0%	9%	0%	26%	–	–	–	–	–	–	–	–	–
COc1ccc(NC(=O)Nc2ccc(C)c(-c3ccc(C(=O)Nc4ccncc4)cc3)c2)cc1 [GSK1398475]	16%	2%	1%	0%	0%	0%	0%	0%	0%	0%	–	–	–	–	–	–	–	–	–
Cl.c1ccc(Cn2ccc3cc(Nc4ncnc5ccccc45)ccc32)cc1 [GW275568]	26%	54%	21%	32%	1%	0%	14%	4%	0%	6%	–	–	–	–	–	–	–	–	–
Fc1cccc(COc2ccc(Nc3ncnc4nn5ccccc5c34)cc2Cl)c1 [GW689066]	0%	0%	0%	0%	40%	33%	1%	17%	0%	0%	–	–	–	–	–	–	–	–	–
Oc1ccc2ncnc(Nc3ccc(OCc4ccccc4)cc3)c2c1 [GI262866]	1%	100%	6%	0%	0%	0%	0%	8%	0%	4%	–	–	–	–	–	–	–	–	–
Fc1ccc(Nc2nccc(-c3c(-c4ccc(Cl)cc4)nn4ncccc34)n2)cc1F [GW829058]	0%	12%	29%	37%	20%	33%	14%	25%	3%	2%	–	–	–	–	–	–	–	–	–
Fc1ccc(-c2ncn(CCCNCc3ccccc3)c2-c2ccncc2)cc1	9%	0%	29%	26%	27%	32%	0%	0%	32%	0%	–	–	–	–	–	–	–	–	–
CNc1nccc(-c2c(-c3ccc(F)cc3)ncn2C2CCN(C)CC2)n1 [SB-222903]	3%	40%	0%	2%	56%	0%	0%	15%	0%	0%	–	–	–	–	–	–	–	–	–
CS(=O)(=O)CCNCc1nc(-c2ccc3ncnc(Nc4ccc(OCc5cccc(F)c5)c(Cl)c4)c3c2)cs1.Cl [GW583340]	2%	42%	6%	1%	5%	0%	0%	10%	0%	0%	–	–	–	–	–	–	–	–	–
COc1ccc(Nc2nccc(N3CCC(NC(=O)Nc4ccc5c(c4)OCO5)C3)n2)cc1 (stereo not shown) [GSK1379745]	0%	0%	0%	0%	12%	9%	34%	13%	0%	0%	–	–	–	–	–	–	–	–	–
